# Screening results as filed in PubChem BioAssay.
# S2 tox – cell viability loss in ATXN counter-screen. S2 cells (HEK-293 line with an ATXN2-luciferase reporter) viability, CellTiter-Fluor protease fluorescence, 24 h. Potency, µM (series often up to 56.7 µM), most hits filed as cytotoxic. hit rate 0.49% among 400,000; further: nearly all actives have a fitted effect of over 40% in size
# HepG2 viability – kills HepG2 cells in TGF-b inhibitor counter-screen; HepG2 CAGA-GFP viability, ATP luminescence, 18 h; hit rate 0.76% among 410,000; Potency, µM (top dose mostly 46.1 µM), for the others: at the top dose activity change, negative = cytotoxicity, most hits filed as cytotoxic
#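 HepG2 CAGA-GFP cells (1000/well, DMEM with 1% FBS) received compound, then TGF-beta at 500 pg/mL final, and were incubated 18 hours at 37 degrees C. Viability was read by CellTiter-Glo luminescence. Media-only wells were set as complete cell-killing and DMSO as no toxicity.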
# KB-V1 cytotox – kills drug-selected multidrug resistant KB-V1 cells; AID 1347076; Potency, µM (highest dose often 46.1 µM), hits mostly cytotoxic; KB-V1 MDR cells viability, CellTiter-Glo, 72 h; hit rate 3.4% among 400,000; further: on the % scale 0 is the no-effect control and ±100 the full control effect; nearly all actives have a fitted effect of over 60% in size
#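 Luminescent ATP read-out (CellTiter-Glo, 10 min) measures survival of drug-selected KB-V1 MDR cells after 72 h, 37 degrees C compound exposure. Medium: phenol-red-free DMEM, 10% FBS. Values from fitted concentration-response curves.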
# TGFb SMAD3 inh – TGF-b pathway inhibition; HepG2 CAGA-GFP TGF-b/SMAD3 reporter, GFP fluorescence, 18 h; TGF-beta stimulated, 500 pg/mL final; Potency, µM (highest dose often 46.1 µM), inactives show top-dose activity, negative = inhibition, most hits filed as inhibitors; hit rate 1.2% among 410,000; AID 588855; further: on the % scale 0 is the no-effect control and ±100 the full control effect; nearly all actives have a fitted effect of over 65% in size
#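 HEPG2 CAGA-GFP reporter cells (1000/well, DMEM with 1% FBS) received compounds, then recombinant TGF-beta at 500 pg/mL final for 18 hours at 37 degrees C. Per-cell GFP summed per well was normalised to unstimulated and stimulated DMSO controls before curve fitting.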
# ATXN2 expr inh – ATXN2 expression inhibition | HEK-293 ATXN2-luciferase reporter, luminescence, 24 h | Potency, µM (series often up to 57 µM), for the others: at the highest dose activity change, negative = inhibition, most hits filed as inhibitors | hit rate 0.72% among 360,000 | AID 1745845; further: on the % scale 0 is the no-effect control and ±100 the full control effect; nearly all actives have a fitted effect of over 55% in size
#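 ATXN2-luciferase reporter cells (luciferase flanked by upstream and downstream ATXN2 gene portions) were treated 24 h at 37 °C with compounds at up to 57 uM. SteadyGlo luminescence gave expression; GF-AFC fluorescence gave viability.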
# KB-3-1 tox – kills parental KB-3-1 adenocarcinoma cells. KB-3-1 viability, CellTiter-Glo ATP luminescence, 72 h. Potency, µM (doses to about 46.1 µM), hits mostly cytotoxic. hit rate 1.4% among 400,000; further: on the % scale 0 is the no-effect control and ±100 the full control effect; nearly all actives have a fitted effect of over 60% in size
#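 Cytotoxicity measured as CellTiter-Glo luminescence after 72 h at 37 C. Compound titrations were pinned onto drug-naive KB-3-1 parental adenocarcinoma cells grown in DMEM with 10% FBS, and normalized data fitted to concentration-response curves.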
# The depositor's hits bear a star; i = inactive; ? = inconclusive; . = not tested or not shown. A selection: hits, their analogues and other compounds. The true share with any hit is near 5.9%. The call rests on the fitted dose curve; in most records, active means well fitted curve in the direction sought with a large enough effect; inconclusive means small, poorly fitted or top-dose-only effect, or another doubt; inactive means no such curve, though single readings can be large; an effect the other way counts as inactive or inconclusive. Potency means the concentration at half of the fitted maximal effect.
SMILES,S2 tox,HepG2 viability,KB-V1 cytotox,TGFb SMAD3 inh,ATXN2 expr inh,KB-3-1 tox
Cc1cccc(Oc2nc3c(c(=O)n(C)c(=O)n3C)n2Cc2ccccc2)c1C,i,4%,i,-2%,0%,i
Cc1noc(C)c1COc1ccc(C(=O)N2CCC(C)CC2)cc1,i,-25%,23µM*,-15%,-15%,i
Cc1cc(NC(=O)CCNS(=O)(=O)c2cc(Br)cnc2N)ccc1Br,i,-37%,i,11µM*,-17%,i
O=C(NCCSCc1ccccc1)C1CCN(S(=O)(=O)Cc2ccccc2)CC1,i,-31%,?,?,5%,i
Cc1cc2nc(-c3ccc[nH]c3=O)[nH]c2cc1C,.,0.89µM*,?,?,.,i
O=C(NCCCN1CCN(c2cccc(Cl)c2)CC1)C1(S(=O)(=O)c2ccc(Cl)cc2)CC1,i,-30%,i,-12%,-22%,?
O=C(Cc1ccccc1[N+](=O)[O-])NCC1(c2cccc3c2OCO3)OCCO1,i,-18%,18µM*,-26%,-3%,i
Cn1nnnc1Sc1ncnc2scc(-c3ccc(Br)cc3)c12,13µM*,16µM*,?,?,16µM*,12µM*
COc1cccc(N2CC(NC(=O)C3CCCCC3)CC2=O)c1 (stereo not drawn),.,1%,.,0%,.,.
CCC1=Nc2cc(C(=O)NCCc3ccc(OC)c(OC)c3)ccc2Sc2ccccc21,?,-20%,i,?,?,i
CCc1ccc(CNC(=O)c2cc3c(C)nc4ccccc4c3o2)cc1,?,-19%,i,?,20µM*,i
N#Cc1ccc2c(c1)nnn2-c1ccccc1,i,-28%,9.2µM*,0%,8%,i
CC1CC(C)CN(CCCNC(=O)c2csc3c2CCCC3)C1 (stereo not drawn),i,-33%,16µM*,0%,-18%,i
N#CC(C#N)=C1C(=O)N(CCN2CCOCC2)c2ccccc21,?,22µM*,i,?,-15%,i
CCOC(=O)C1(Cc2ccc(Cl)cc2)CCN(Cc2cnc(N)nc2)CC1,i,-27%,i,-20%,-9%,i
CC(C)c1c(C(=O)N(C)C2CCN(C)CC2)cnn1-c1nccc(-c2ccco2)n1,i,.,.,.,.,.
Clc1ccc2c(c1)C(C1=NCCN1)c1ccccc1CS2 (stereo not drawn),?,-5%,10µM*,-15%,?,0.92µM*
CCOc1ccc2nc(SCC(=O)N3c4ccccc4Sc4ccccc43)sc2c1,i,-3%,i,0%,12%,i
COc1ccc(C(C(=O)NC(C)(C)C)N(C(=O)CCC(=O)Nc2cc(C)on2)c2cc(C)cc(C)c2)cc1 (stereo not drawn),i,4%,15µM*,5%,-26%,i
COc1cccc(NC(=O)Cn2c(=O)n(CCCCC(=O)NCCc3ccccc3)c(=O)c3ccccc32)c1,i,1%,i,-36%,-5%,i
Cc1cc(C(=O)N/N=C/c2ccc(C)o2)c2ccccc2n1,?,2%,?,?,-7%,1.3µM*
CCCc1cc(=O)[nH]c(Nc2cc(C)ccc2OC)n1,i,-1%,i,-13%,8%,i
O=C(Nc1ccc2c(c1)OCCO2)C(c1ccccc1)n1c(=O)c(-c2cc3ccccc3[nH]2)nc2ccccc21 (stereo not drawn),.,.,i,.,.,i
COc1ccc(C(=O)CC(Sc2ccccc2N)c2ccc(OC)cc2)cc1 (stereo not drawn),i,-56%,i,?,.,23µM*
COc1cc2nc(Cl)nc(N)c2cc1OC,i,.,.,.,9%,.
Cc1c(C2=CCN(S(=O)(=O)c3ccc(Cl)cc3)CC2)c2ccccc2n1CC(=O)N1CCCC1,i,-3%,i,-5%,-9%,i
Cc1cccc(N2C(=O)C(CC(=O)Nc3cccc(F)c3)N(Cc3cccs3)C2=O)c1 (stereo not drawn),.,-36%,.,-22%,.,.
